Laboratory results published in article PMC5540273 (PLoS ONE, 2017).

Key:
Conditions in all cases: concentration: 1 μM, replicates: in singlicate; n = 1
ERK5 = tested on: T1, ERK5
T1 construct: gene MAPK7

ERK8 = tested on: T2, ERK8
T2 construct: gene MAPK15

ERN1 = tested on: ERN1
FAK = tested on: T3, FAK
T3 construct: gene PTK2

FER = tested on: FER
FES = tested on: FES
FGFR1 = tested on: FGFR1
FGFR2 = tested on: FGFR2
FGFR3 = tested on: FGFR3
FGFR4 = tested on: FGFR4
FGR = tested on: FGR
FLT1 = tested on: FLT1
FLT3-autoinhibited = tested on: FLT3-autoinhibited
FLT3 = tested on: FLT3
FLT4 = tested on: FLT4
FRK = tested on: FRK
FYN = tested on: FYN
GAK = tested on: GAK
GCN2(Kin.Dom.2,S808G) = tested on: T4, GCN2(Kin.Dom.2,S808G)
T4 construct: gene EIF2AK4

GRK1 = tested on: GRK1
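Note: KINOMEscan kinase panel screen.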

COc1cc2nccc(Nc3cccc(Oc4ccccc4)c3)c2cc1OC.Cl [GW284543]
%Inh (ERK5): 26% | %Inh (ERK8): 13% | %Inh (ERN1): 8% | %Inh (FAK): 23% | %Inh (FER): 30% | %Inh (FES): 4% | %Inh (FGFR1): 17% | %Inh (FGFR2): 26% | %Inh (FGFR3): 6% | %Inh (FGFR4): 8% | %Inh (FGR): 25% | %Inh (FLT1): 24% | %Inh (FLT3-autoinhibited): 10% | %Inh (FLT3): 6% | %Inh (FLT4): 38% | %Inh (FRK): 0% | %Inh (FYN): 36% | %Inh (GAK): 0% | %Inh (GCN2(Kin.Dom.2,S808G)): 0% | %Inh (GRK1): 0%

CCC(=O)c1c(-c2ccccc2)c2cc(Cl)ccc2c(=O)n1Cc1cc(C(=O)NC2CC2)n(C)n1
%Inh (ERK5): 4% | %Inh (ERK8): 0% | %Inh (ERN1): 12% | %Inh (FAK): 0% | %Inh (FER): 0% | %Inh (FES): 22% | %Inh (FGFR1): 4% | %Inh (FGFR2): 2% | %Inh (FGFR3): 0% | %Inh (FGFR4): 0% | %Inh (FGR): 20% | %Inh (FLT1): 0% | %Inh (FLT3-autoinhibited): 0% | %Inh (FLT3): 0% | %Inh (FLT4): 1% | %Inh (FRK): 8% | %Inh (FYN): 0% | %Inh (GAK): 1% | %Inh (GCN2(Kin.Dom.2,S808G)): 0% | %Inh (GRK1): 0%

CCCC(=O)Nc1n[nH]c2ncc(-c3cccc4ccccc34)cc12 [SB-642057]
%Inh (ERK5): 0% | %Inh (ERK8): 0% | %Inh (ERN1): 0% | %Inh (FAK): 8% | %Inh (FER): 3% | %Inh (FES): 0% | %Inh (FGFR1): 0% | %Inh (FGFR2): 0% | %Inh (FGFR3): 0% | %Inh (FGFR4): 19% | %Inh (FGR): 10% | %Inh (FLT1): 10% | %Inh (FLT3-autoinhibited): 5% | %Inh (FLT3): 0% | %Inh (FLT4): 1% | %Inh (FRK): 0% | %Inh (FYN): 42% | %Inh (GAK): 0% | %Inh (GCN2(Kin.Dom.2,S808G)): 0% | %Inh (GRK1): 0%

CCC(=O)c1c(-c2ccccc2)c2cc(Cl)ccc2c(=O)n1Cc1cc(S(C)(=O)=O)n(CC(N)=O)n1
%Inh (ERK5): 0% | %Inh (ERK8): 0% | %Inh (ERN1): 0% | %Inh (FAK): 0% | %Inh (FER): 0% | %Inh (FES): 0% | %Inh (FGFR1): 6% | %Inh (FGFR2): 9% | %Inh (FGFR3): 2% | %Inh (FGFR4): 0% | %Inh (FGR): 0% | %Inh (FLT1): 0% | %Inh (FLT3-autoinhibited): 0% | %Inh (FLT3): 0% | %Inh (FLT4): 0% | %Inh (FRK): 0% | %Inh (FYN): 0% | %Inh (GAK): 0% | %Inh (GCN2(Kin.Dom.2,S808G)): 0% | %Inh (GRK1): 24%

Cn1c(=O)c(F)c(Nc2ccc(I)cc2F)c2c(=O)n(OC[C@H](O)CO)cnc21
%Inh (ERK5): 24% | %Inh (ERK8): 16% | %Inh (ERN1): 0% | %Inh (FAK): 30% | %Inh (FER): 10% | %Inh (FES): 9% | %Inh (FGFR1): 23% | %Inh (FGFR2): 4% | %Inh (FGFR3): 0% | %Inh (FGFR4): 12% | %Inh (FGR): 32% | %Inh (FLT1): 0% | %Inh (FLT3-autoinhibited): 0% | %Inh (FLT3): 0% | %Inh (FLT4): 10% | %Inh (FRK): 0% | %Inh (FYN): 14% | %Inh (GAK): 11% | %Inh (GCN2(Kin.Dom.2,S808G)): 0% | %Inh (GRK1): 9%

Nc1ncnc2c1ncn2-c1cccc(F)c1 [SKF-97560]
%Inh (ERK5): 3% | %Inh (ERK8): 0% | %Inh (ERN1): 27% | %Inh (FAK): 1% | %Inh (FER): 14% | %Inh (FES): 0% | %Inh (FGFR1): 0% | %Inh (FGFR2): 12% | %Inh (FGFR3): 1% | %Inh (FGFR4): 90.7% | %Inh (FGR): 0% | %Inh (FLT1): 22% | %Inh (FLT3-autoinhibited): 35% | %Inh (FLT3): 47% | %Inh (FLT4): 19% | %Inh (FRK): 0% | %Inh (FYN): 0% | %Inh (GAK): 1% | %Inh (GCN2(Kin.Dom.2,S808G)): 0% | %Inh (GRK1): 10%

COC(=O)c1c(-c2ccccc2)c2cc(Br)ccc2c(=O)n1Cc1ccc(S(C)(=O)=O)cc1
%Inh (ERK5): 8% | %Inh (ERK8): 0% | %Inh (ERN1): 23% | %Inh (FAK): 6% | %Inh (FER): 0% | %Inh (FES): 20% | %Inh (FGFR1): 0% | %Inh (FGFR2): 10% | %Inh (FGFR3): 2% | %Inh (FGFR4): 0% | %Inh (FGR): 13% | %Inh (FLT1): 0% | %Inh (FLT3-autoinhibited): 0% | %Inh (FLT3): 9% | %Inh (FLT4): 1% | %Inh (FRK): 1% | %Inh (FYN): 0% | %Inh (GAK): 9% | %Inh (GCN2(Kin.Dom.2,S808G)): 0% | %Inh (GRK1): 0%

COc1ccc(Nc2nccc(N3CCC(NS(=O)(=O)c4ccc(NC(C)=O)cc4)C3)n2)cc1 (stereo not shown) [GSK1379729]
%Inh (ERK5): 0% | %Inh (ERK8): 53% | %Inh (ERN1): 0% | %Inh (FAK): 0% | %Inh (FER): 24% | %Inh (FES): 5% | %Inh (FGFR1): 8% | %Inh (FGFR2): 29% | %Inh (FGFR3): 18% | %Inh (FGFR4): 98.5% | %Inh (FGR): 26% | %Inh (FLT1): 26% | %Inh (FLT3-autoinhibited): 27% | %Inh (FLT3): 29% | %Inh (FLT4): 26% | %Inh (FRK): 16% | %Inh (FYN): 15% | %Inh (GAK): 9% | %Inh (GCN2(Kin.Dom.2,S808G)): 14% | %Inh (GRK1): 9%

COc1ccc(-c2coc3ccc(-c4nnc(SCc5cccc(C#N)c5)o4)cc23)cc1
%Inh (ERK5): 0% | %Inh (ERK8): 14% | %Inh (ERN1): 11% | %Inh (FAK): 0% | %Inh (FER): 10% | %Inh (FES): 7% | %Inh (FGFR1): 11% | %Inh (FGFR2): 13% | %Inh (FGFR3): 17% | %Inh (FGFR4): 17% | %Inh (FGR): 0% | %Inh (FLT1): 0% | %Inh (FLT3-autoinhibited): 10% | %Inh (FLT3): 13% | %Inh (FLT4): 0% | %Inh (FRK): 0% | %Inh (FYN): 5% | %Inh (GAK): 12% | %Inh (GCN2(Kin.Dom.2,S808G)): 0% | %Inh (GRK1): 9%

CCCNC(=O)Nc1ccc(Oc2ncnc3ccn(C)c23)cc1
%Inh (ERK5): 3% | %Inh (ERK8): 0% | %Inh (ERN1): 35% | %Inh (FAK): 3% | %Inh (FER): 0% | %Inh (FES): 0% | %Inh (FGFR1): 8% | %Inh (FGFR2): 0% | %Inh (FGFR3): 0% | %Inh (FGFR4): 0% | %Inh (FGR): 0% | %Inh (FLT1): 0% | %Inh (FLT3-autoinhibited): 2% | %Inh (FLT3): 45% | %Inh (FLT4): 10% | %Inh (FRK): 0% | %Inh (FYN): 1% | %Inh (GAK): 3% | %Inh (GCN2(Kin.Dom.2,S808G)): 10% | %Inh (GRK1): 24%

Cc1c(Cn2c(C)nn3c(=O)cc(N4CCO[C@H](C)C4)nc23)cccc1C(F)(F)F [GSK2373690]
%Inh (ERK5): 0% | %Inh (ERK8): 0% | %Inh (ERN1): 10% | %Inh (FAK): 0% | %Inh (FER): 20% | %Inh (FES): 0% | %Inh (FGFR1): 5% | %Inh (FGFR2): 1% | %Inh (FGFR3): 18% | %Inh (FGFR4): 3% | %Inh (FGR): 0% | %Inh (FLT1): 22% | %Inh (FLT3-autoinhibited): 0% | %Inh (FLT3): 0% | %Inh (FLT4): 0% | %Inh (FRK): 35% | %Inh (FYN): 14% | %Inh (GAK): 52% | %Inh (GCN2(Kin.Dom.2,S808G)): 3% | %Inh (GRK1): 0%
